# From PubChem BioAssay
# An excerpt weighted towards active compounds, which were near 3.1% of everything screened.
# S16 viability: Cell viability qHTS assay in S16 Pmp22-F2sN cells; S16 Pmp22-F2sN Schwann cells viability, CellTiter-Glo, 24 h; Potency, µM (top dose mostly 57.5 µM), for the others: at the highest dose activity change, negative = cytotoxicity, actives largely listed as cytotoxic; 43,000 tested, 0.48% active; AID 1508642, 2021; further: potency means the concentration at half of the fitted maximal effect; on the % scale 0 is the no-effect control and ±100 the full control effect; nearly all actives have a fitted effect of over 65% in size
#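 Seed 500-1,000 S16 Pmp22-F2sN cells per well in phenol-red-free DMEM with 10% heat-inactivated FBS; pin-add 23 nL compound; incubate 24 h at 37C; add CellTiter-Glo, wait 15 min protected from light; read luminescence.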
# OvCa metastasis: Primary qHTS assay for Inhibitors of ovarian cancer metastasis using an organotypic tumor microenvironment (TME) model | SKOV3ip1-GFP adhesion/invasion on 3D omental model, fluorescence | Potency, µM (top dose mostly 45.8 µM), without a hit: top-dose activity change, negative = inhibition, usual class: inhibitors | 46,000 tested, 0.1% active | AID 1963576, 2024;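 further: potency means the concentration at half of the fitted maximal effect; plate controls were DMSO wells for no effect and tomatine positive control wells for full effect; nearly all actives have a fitted effect of over 65% in size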
#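 Primary human omental fibroblast/mesothelial 3D culture pre-formed 48 h. SKOV3ip1-GFP cells added with compounds (0.36-46 umol/L), incubated 2 h RT/16 h 37 C, fixed; GFP cells quantified at 488/509 nm.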
# PMP22 txn prim: Cell-based coincidence reporter assay to measure PMP22 gene transcription in S16 Pmp22-F2sN cells - Primary screen; Potency, µM (highest dose often 57.5 µM), for inactives: at the top dose activity change, negative = inhibition, actives largely listed as inhibitors; S16 Pmp22-F2sN Schwann cells (luciferase reporters placed in the Pmp22 gene), FLuc/NLuc coincidence luminescence, 24 h; 43,000 tested, 2% active; active means clear falling dose curves in both reporters; inconclusive means both reporters move, but less clearly or upward; inactive means either reporter flat; the % is the NLuc reporter signal; further: potency means the concentration at half of the fitted maximal effect; on the % scale 0 is the no-effect control and ±100 the full control effect
#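 Luminescent read-out of sequential FLuc and NLuc signals from a reporter embedded in the Pmp22 3' UTR of S16 Schwann cells, taken after 24 h compound exposure at 37C; compounds reducing both signals score as inhibitors of expression.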
# p53null 39C tox: qHTS Screen for Compounds that Selectively Target Cancer Cells with p53 Mutations: Cytotoxicity of p53 Null Cells at the Nonpermissive Temperature. H1299 p53-null (neo) cells, 39C, ATPlite viability, 24 h. Potency, µM (titrated, usually from 46.1 µM), for inactives: at the highest dose activity, negative = cell killing, actives largely listed as cytotoxic. 55,000 tested, 0.97% active. AID 904, 2007;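 further: potency means the concentration at half of the fitted maximal effect; 0% = DMSO only and -100% = full killing by 100 µM tamoxifen; nearly all actives have a fitted effect of over 50% in size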
#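 Following overnight plating at 37C (600 cells/well), H1299-neo or H1299-p53A138V cells are dosed up to 46 uM. Incubation lasts 24 hr at 39C before ATP detection.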
# mTORC1 inh: Acumen qHTS Assay for Inhibitors of the mTORC1 Signaling Pathway in MEF (Tsc2-/-, p53-/-) Cells: Sytravon; Tsc2-/- p53-/- MEF, phospho-rpS6 immunofluorescence/PI, 24 h; 44,000 tested, 0.78% active; Potency, µM (titrated, usually from 38.3 µM), for inactives: at the highest dose activity change, negative = inhibition, usual class: inhibitors;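 further: potency means the concentration at half of the fitted maximal effect; plate controls were DMSO for no effect and rapamycin for full effect; nearly all actives have a fitted effect of over 50% in size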
#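 Tsc2-/-, p53-/- mouse embryonic fibroblasts (empty-vector line) exposed to compound 24 hrs at 37 C, fixed, immunostained for phospho-rpS6 and counterstained with propidium iodide. Acumen laser scanning gives % positive cells from Alexa 488/PI ratio, thresholded using 7.5 nM rapamycin; PI count gives viability.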
# p53null 32C kill: qHTS Screen for Compounds that Selectively Target Cancer Cells with p53 Mutations: Cytotoxicity of p53 Null Cells at the Permissive Temperature; H1299-neo p53 null cells, ATP luminescence, 24 h, 32C; Potency, µM (titrated, usually from 46.1 µM), for inactives: at the top dose activity change, negative = cytotoxicity, most hits filed as cytotoxic; 55,000 tested, 0.62% active; AID 903, 2007;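 further: potency means the concentration at half of the fitted maximal effect; 0% = DMSO only and -100% = full killing by 100 µM tamoxifen; nearly all actives have a fitted effect of over 55% in size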
#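 Overnight 37C seeding (600 cells/well) of H1299-neo preceded a 24 hr, 32C exposure to compounds up to 46 uM. ATP levels, read by luminescence after 20 min at RT, indicated surviving cells.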
# NLuc sat counter: Biochemical NLuc saturation counterscreen for small molecule modulators of PMP22 gene expression - Nano-Glo assay; Potency, µM (titrated, usually from 57.5 µM), for the others: at the highest dose activity change, negative = inhibition, hits mostly inhibitors; shares compounds with PMP22 txn prim; 690 tested, 4% active; Secreted NLuc enzyme (filtered S16 cell medium), Nano-Glo luminescence; further: potency means the concentration at half of the fitted maximal effect; on the % scale 0 is the no-effect control and ±100 the full control effect
# NLuc Km ctr: Biochemical coelenterazine-based NLuc counterscreen for small molecule modulators of PMP22 gene expression - Km assay. shares compounds with PMP22 txn prim. secreted NLuc enzyme, coelenterazine luminescence, Km conditions. Potency, µM (top dose mostly 57.5 µM), for the others: at the top dose activity change, negative = inhibition, most hits filed as inhibitors. 690 tested, 5% active; further: potency means the concentration at half of the fitted maximal effect; on the % scale 0 is the no-effect control and ±100 the full control effect
# FLuc counter: Biochemical FLuc counterscreen for small molecule modulators of PMP22 gene expression. shares compounds with PMP22 txn prim. purified P. pyralis FLuc, luminescence, 10 min. Potency, µM (top dose mostly 57.5 µM), for the others: top-dose activity, negative = inhibition, hits mostly inhibitors. 690 tested, under 10 active. AID 1508640, 2021; further: % of control where 0% means no effect
# Target sequence (P08659 whole entry, looked up): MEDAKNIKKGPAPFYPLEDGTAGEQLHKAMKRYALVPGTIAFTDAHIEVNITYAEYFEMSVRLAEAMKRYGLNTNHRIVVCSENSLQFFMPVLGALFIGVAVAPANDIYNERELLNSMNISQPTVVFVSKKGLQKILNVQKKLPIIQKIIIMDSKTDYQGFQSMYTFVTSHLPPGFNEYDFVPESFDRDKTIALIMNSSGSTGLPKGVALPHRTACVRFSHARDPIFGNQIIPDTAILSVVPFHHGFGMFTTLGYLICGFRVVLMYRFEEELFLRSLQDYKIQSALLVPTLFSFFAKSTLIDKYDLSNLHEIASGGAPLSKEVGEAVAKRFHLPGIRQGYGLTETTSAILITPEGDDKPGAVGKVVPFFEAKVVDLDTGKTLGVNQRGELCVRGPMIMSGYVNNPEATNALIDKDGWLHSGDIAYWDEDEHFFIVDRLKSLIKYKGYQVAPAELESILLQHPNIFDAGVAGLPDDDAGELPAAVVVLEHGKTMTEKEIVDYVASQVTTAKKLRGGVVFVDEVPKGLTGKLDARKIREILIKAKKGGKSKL
# S16 viab conf: Cell viability qHTS assay in S16 Pmp22-F2sN cells - Confirmatory screen. shares compounds with PMP22 txn prim. S16 Schwann cells viability, CellTiter-Glo ATP luminescence, 24 h. Potency, µM (series often up to 57.5 µM), for inactives: at the highest dose activity change, negative = viability loss, most hits filed as cytotoxic. 690 tested, 7% active. AID 1508641, 2021; further: potency means the concentration at half of the fitted maximal effect; on the % scale 0 is the no-effect control and ±100 the full control effect
# PMP22 txn cnf: Cell-based coincidence reporter assay to measure PMP22 gene transcription in S16 Pmp22-F2sN cells - Confirmatory screen; S16 Schwann cells Pmp22-F2sN, dual luciferase, 24 h; shares compounds with PMP22 txn prim; 690 tested, 22% active; Potency, µM (highest dose often 57.5 µM), inactives show at the top dose activity change, negative = inhibition, hits mostly inhibitors; active means clear falling dose curves in both reporters; inconclusive means both reporters move, but less clearly or upward; inactive means either reporter flat; the % is the FLuc reporter signal; further: potency means the concentration at half of the fitted maximal effect
# PMP22 prot conf: Cell-based HiBiT reporter assay to measure PMP22 protein expression in S16 Pmp22-HiBiT cells - Confirmatory screen; Potency, µM (highest dose often 27.9 µM), without a hit: at the highest dose activity change, negative = inhibition, most hits filed as inhibitors; S16 Schwann cells Pmp22-HiBiT, luminescence, 48 h; AID 1508647, 2021; shares compounds with PMP22 txn prim; 95 tested, under 10 active
# Target sequence (P25094 whole entry, looked up): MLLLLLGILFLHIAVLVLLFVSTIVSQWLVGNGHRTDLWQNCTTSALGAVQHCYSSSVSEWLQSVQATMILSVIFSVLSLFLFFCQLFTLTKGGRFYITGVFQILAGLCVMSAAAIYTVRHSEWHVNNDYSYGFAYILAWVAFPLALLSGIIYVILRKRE
# The depositor's hits bear a star; i = inactive; ? = inconclusive; nt = no result shown. Unless noted, the call rests on the fitted dose curve; in most records, active means well fitted curve in the direction sought with a large enough effect; inconclusive means small, poorly fitted or top-dose-only effect, or another doubt; inactive means no such curve, though single readings can be large; an effect the other way counts as inactive or inconclusive.
SMILES,S16 viability,OvCa metastasis,PMP22 txn prim,p53null 39C tox,mTORC1 inh,p53null 32C kill,NLuc sat counter,NLuc Km ctr,FLuc counter,S16 viab conf,PMP22 txn cnf,others
O=C(NCCCN1CCN(c2ccccc2)CC1)c1ccc2nc(CCc3ccccc3)oc2c1,?,?,19µM*,-1%,0%,2%,-15%,-6%,-6%,-26%,?,
NC(=O)c1cccc2[nH]c(-c3ccc([C@H]4CCCN4)cc3F)nc12,nt,36%,nt,nt,nt,nt,nt,nt,nt,nt,nt,
Cc1ncc(CO)c2c1Oc1nc(-c3ccc(Cl)cc3)nc(SCC(=O)N3CCCCC3)c1C2,?,2%,?,-23%,-2%,-1%,nt,nt,nt,nt,nt,
Cc1cccc(-n2c(=O)c3c(c4cc(C)ccc4n3C)n(CC(=O)NCCC3=CCCCC3)c2=O)c1,0%,2%,?,-14%,-6%,-2%,2%,12%,5%,?,17µM*,PMP22 prot conf=4%
Cc1cccc(NC(=O)CSc2nc3c(sc4ccccc43)c(=O)n2CCCC(=O)NC2CCCC2)c1,8%,-5%,-29%,-4%,-11%,-7%,nt,nt,nt,nt,nt,
COCCCNC(=O)c1ccc(-n2c(-c3ccccc3)cc3c2CCC(C)C3)cc1 (configuration not stated),8%,-21%,18µM*,109%,8%,-7%,-19%,-2%,-12%,?,2.7µM*,PMP22 prot conf=10%
CCCCCOc1ccc(/C=C/C(=O)Nc2sc(C(C)=O)c(C)c2C(=O)OCC)cc1OC,19%,20%,7.5µM*,27%,-10%,4%,1%,-1%,-3%,5%,-7%,
C=CCNc1c(O)cc2c(O)c1C[C@@H](C)C[C@H](OC)[C@@H](O)[C@@H](C)C=C(C)[C@H](OC(N)=O)[C@@H](OC)C=CC=C(C)C(=O)N2,nt,20%,nt,nt,nt,nt,nt,nt,nt,nt,nt,
Cc1cccc(NC(=O)C2CCCN(c3nnc(-n4c(C)ccc4C)s3)C2)c1C (configuration not stated),-2%,-21%,16µM*,1%,-3%,0%,?,-6%,-3%,1%,?,
CC1=C(C(=O)Nc2cc3cn[nH]c3cc2F)C(c2ccc(C(F)(F)F)cc2)CC(=O)N1 (configuration not stated),nt,5%,nt,nt,nt,nt,nt,nt,nt,nt,nt,
CCOC(=O)c1c(NC(=O)COc2ccc(Br)cc2)sc(C(C)=O)c1C,-23%,-6%,2.1µM*,0%,3%,-3%,-3%,3%,-5%,-9%,-6%,
CCOC(=O)c1ccccc1NC(=O)c1ccc2c(Cl)c3c(nc2c1)CCC3,9%,i,-7%,?,0%,?,nt,nt,nt,nt,nt,
Cc1cccc(NC(=O)Cn2cc(C(=O)C3CCCCC3)c3ccccc32)c1C,?,0%,10µM*,-26%,-12%,7%,nt,nt,nt,nt,nt,
CCCCN(CCCC)CC(O)c1cc(Cl)cc2c1-c1ccc(Cl)cc1C2=Cc1ccc(Cl)cc1 (configuration not stated),nt,5%,nt,nt,nt,nt,nt,nt,nt,nt,nt,
COc1ccc(-c2noc(CSc3nnc(C)n3-c3ccc(C)cc3)n2)cc1OC,-18%,i,12µM*,-6%,4%,-12%,22µM*,14µM*,-16%,?,-44%,
N#C/C(=C/c1ccc(Cl)cc1Cl)c1nc2ccccc2c(=O)[nH]1,-1%,i,-10%,13%,8%,6%,nt,nt,nt,nt,nt,
O=C(NCCc1ccccc1)c1c[nH]c2ccc(S(=O)(=O)Nc3ccccc3F)cc2c1=O,-7%,1%,?,-4%,-9%,2%,-22%,-18%,-14%,-17%,-10%,
Cc1cnc(-c2cnc(NCCNc3ccc(C#N)cn3)nc2-c2ccc(Cl)cc2Cl)[nH]1,nt,-17%,nt,nt,nt,nt,nt,nt,nt,nt,nt,
COc1cc2c(cc1OC)CN(CCc1ccc(NC(=O)c3cccc4c(=O)c5cccc(OC)c5[nH]c34)cc1)CC2,nt,0%,nt,nt,nt,nt,nt,nt,nt,nt,nt,
CCOC(=O)N1CCN(Cc2nc3cc([N+](=O)[O-])ccc3n2C(C)C)CC1,-17%,-11%,?,-9%,-17%,-5%,-5%,0%,3%,?,-5%,
